Compounds with a hit are over-represented: about 2.8% of the library has one in this group of screens.
MITF TRPM1 inh: inhibitors of MITF-driven TRPM1 promoter in melanoma cells; SK-MEL-5 TRPM1 promoter luciferase, 24 h; inhibition, % at 12.5 µM; hit rate 0.83% among 330,000;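 active = mean inhibition across replicates of 60% or more, whatever share of single replicates reaches that level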
HIF-2a block: HIF-2a inhibition; inhibition, % at 18.8 µM; 786-0 RCC cells HIF-2a reporter, luciferase luminescence, overnight; AID 624352; hit rate 0.72% among 360,000;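 active = inhibition of the luminescence signal of 40% or more relative to plate controls, in a single-dose primary screen at 18.75 µM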
Peg3 prom inh: inhibitors of Peg3 promoter | HeLa PEG-Prom luciferase reporter, luminescence, overnight | inhibition, % at 20 µM | hit rate 1.7% among 360,000 | AID 588405;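 active = inhibition of at least 50% at 20 µM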
CF NFkB block: blocks PAF-induced NF-kB reporter in cystic fibrosis cells. KKLEB NF-kB-GFP reporter, GFP fluorescence overnight. inhibition, % at 5 µM. hit rate 0.86% among 360,000;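 active = at least 50% inhibition at 5 µM, scaled per plate between neutral and stimulator controls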;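 note: PAF is a Pseudomonas aeruginosa culture filtrate used as stimulus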
Shn3 inh set2: Schnurri-3 reporter inhibition in Clone20 osteoblasts; Clone20 osteoblast Shn3 3'UTR firefly luciferase, 24 h; hit rate 0.52% among 360,000; inhibition, % at 12.5 µM;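 active = mean inhibition of at least 75% with every replicate also reaching 75%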
KKLEB cytotox: reduces viability of KKLEB cystic fibrosis airway cells | KKLEB CF airway cells viability, ATPlite luminescence, overnight; hits give low values; cells stimulated with P. aeruginosa culture filtrate | activity change (cytotoxicity), % at 5 µM | hit rate 0.36% among 360,000 | AID 602141;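 active = corrected activity change at or below -50% at 5 µM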
Of the large screens only hits and unclear results are named; the others gave an inactive call.

CC1=CC(C)(C)Nc2ccc(C)cc21	none
O=C1OCC2=C1C(c1ccc(F)cc1)c1cc3c(cc1N2)OCO3 (configuration not stated)	CF NFkB block 59
O=C(N/N=C/c1cc(Br)cc(Cl)c1O)c1ccc2c(c1)OCO2	Peg3 prom inh 54.8
O=C(Cc1cccc(NC(=O)C2CCN(S(=O)(=O)c3cccc([N+](=O)[O-])c3)CC2)c1)Nc1cccc(C(=O)N2CCOCC2)c1	none
CC12C=CC(=O)C=C1CCC1C3CCC(O)(C(=O)CO)C3(C)CC(O)C12F (configuration not stated)	CF NFkB block 70
Cc1ccc(SC(CC(=O)c2ccc(F)cc2)C(=O)O)cc1 (configuration not stated)	none
C=CCNc1nc2c(c(=O)n(C)c(=O)n2C)n1CC	none (no result: MITF TRPM1 inh)
NNc1nc2c(Cl)ccc(Cl)c2s1	none
CC(C)CNc1cc(N2CCCC2)ccc1[N+](=O)[O-]	Peg3 prom inh 54
CCOC(=O)c1c(N2C(=O)C3C4C=CC(O4)C3C2=O)sc2c1CCCC2 (configuration not stated)	Peg3 prom inh 51.1
NC(CCc1ccccc1)c1csc(NC(=O)NCCc2ccccc2)n1 (configuration not stated)	Peg3 prom inh 93 (no result: MITF TRPM1 inh)
CCCNCC1C(Oc2ccc(Cl)cc2Cl)C(=O)N1c1cccc(C)c1C (configuration not stated)	Peg3 prom inh 61.8
Cc1ncc(CO)c2c1Oc1nc(-c3ccccc3)nc(SCC(=O)N3CCOCC3)c1C2	Peg3 prom inh 79.9
COc1ccc(C(=O)/C=C2\C(=O)Nc3ccc(Br)cc32)cc1	Peg3 prom inh 76.3
CCc1ccc(-c2nc(CSCC(=O)N3CCN(c4ccccn4)CC3)c(C)o2)cc1	MITF TRPM1 inh 64, HIF-2a block 58
C#CCN(C[C@@H]1[C@@H](OC(=O)NC2CC2)[C@@H](OC(=O)NC2CC2)CN(C(=O)OC(C)C)N1C(=O)OC(C)C)S(=O)(=O)c1ccc(C)cc1	none (no result: MITF TRPM1 inh)
CC(=O)OCCNc1cc(SC(C)C)c2nonc2c1[N+](=O)[O-]	none
CC(C)(C)OC(=O)NCc1ccc(CNC(=O)c2[nH]cnc2C(=O)NCC(=O)OCc2ccccc2)cc1	Peg3 prom inh 52
O=[N+]([O-])c1cc(Cl)c2cccnc2c1O	none
COc1ccc(OC)c(N=c2ssnc2Cl)c1	none
O=C(O)C1(Nc2ccccc2)CCCC1	none
O=c1[nH]c(C2CCN(S(=O)(=O)c3ccccc3C(F)(F)F)CC2)nc2c1nnn2Cc1ccccc1	Peg3 prom inh 51
CCCc1nnc(NC(=O)CCC(=O)Nc2ccc(Br)cc2)s1	none
Cc1cccc(-c2nnn3c2nc(NCCc2ccc(S(N)(=O)=O)cc2)c2ccccc23)c1	KKLEB cytotox -51.5
Cc1coc(NC(=O)CSc2nc(-c3ccc(Cl)cc3)cc(C(F)(F)F)c2C#N)n1	Peg3 prom inh 59.5
O=C(Nc1ccc(Cl)c(S(=O)(=O)N2CCOCC2)c1)c1cc2ccccc2oc1=O	Peg3 prom inh 95
CC(C)(C)OC(=O)C[C@@H]1C/C=C\C[C@H](CC(=O)N[C@H](CO)Cc2ccccc2)C(=O)N2CCC[C@H]2COC1=O	none
CCOCCn1ccc2c(OCC(=O)Nc3ccc(OC)cc3OC)cccc2c1=O	Peg3 prom inh 51.9
CC(C(=O)Nc1ccccc1)N(C)Cc1cccs1 (configuration not stated)	none
O=C(NC(c1ccc(-c2ccccc2)cc1)c1cnccn1)C1CCN(Cc2cccc(C(F)(F)F)c2)CC1 (configuration not stated)	none (no result: MITF TRPM1 inh)
COc1ccccc1N1C(=O)c2ccccc2NC1c1ccncc1 (configuration not stated)	none
COC(=O)c1ccccc1NC(=S)N(Cc1ccc2c(c1)OCO2)Cc1cc2cc(OC)ccc2[nH]c1=O	Shn3 inh set2 89
COc1ccc(-n2nnnc2CNC(=O)C2CC(=O)N(c3ccc(Cl)cc3)C2)cc1 (configuration not stated)	none
CCCCCCNC(=O)OC12CN(C(=O)OC(C)C)N(C(=O)OC(C)C)CC1(O)CN(S(=O)(=O)c1ccc(C)cc1)C2 (configuration not stated)	Peg3 prom inh 84 (no result: MITF TRPM1 inh)
COc1ccc(CCNC(=O)c2ccc(Br)o2)cc1Br	none (no result: MITF TRPM1 inh, Peg3 prom inh, CF NFkB block, Shn3 inh set2, KKLEB cytotox)
C=C1C(=O)[C@]23C[C@H]1CCC2[C@@]1(C)C(C[C@@H]3O)[C@](C)(C(=O)OC)CC[C@@H]1O (some centres not stated)	HIF-2a block 98.8, Peg3 prom inh 100.4, CF NFkB block 90.3, Shn3 inh set2 99.2, KKLEB cytotox -73.4 (no result: MITF TRPM1 inh)
COc1ccc2nc(C)cc(N/N=C/c3ccccc3)c2c1	MITF TRPM1 inh 99, Peg3 prom inh 107
COc1ccccc1N(C)S(=O)(=O)c1ccc(C(=O)N(C)Cc2ccc(OC(F)F)cc2)cc1	none
CN(CC(=O)Nc1ccccc1Cl)C(=O)c1cccc(S(=O)(=O)N2CCN(Cc3ccccc3)CC2)c1	none
Cc1ccc(S(=O)(=O)N(C(=O)c2ccncc2)c2ccc(OC(=O)c3ccncc3)cc2)c(C)c1	Peg3 prom inh 52.5, CF NFkB block 71.6, KKLEB cytotox -50.5
CCOC(=O)c1c(-n2cnnn2)sc2c1CCCC2	none
Cc1cccc(C)c1NC(=O)COc1ccc2c(C)c(Cc3ccccc3)c(=O)oc2c1C	Peg3 prom inh 72.8
CCCN(CC(=O)Nc1ccccc1OC)C(=O)CSc1ccc(Br)cc1C	none
COC(=O)c1cccc(NC(=O)c2ccc3c(c2)C(=O)N(Cc2cccnc2)C3=O)c1C	none
COc1cccc(CNC(=O)C2CCN(S(=O)(=O)c3cccc4nonc34)CC2)c1	none
CC(C)CN(C(=O)COC(=O)CN1C(=O)c2ccccc2C1=O)c1c(N)n(Cc2ccccc2)c(=O)[nH]c1=O	none
COc1ccc(Cl)cc1NC(=O)CN(C)Cc1cccs1	none
Nc1ccc(CC(N)c2csc(Nc3nncc4ccccc34)n2)cc1 (configuration not stated)	none (no result: MITF TRPM1 inh)
O=C(CCCN1C(=O)/C(=C/c2cccs2)SC1=S)NNC(=O)c1ccccc1O	HIF-2a block 41
C=CCn1c(O)c(C2=c3ccccc3=NC2=O)c2ccccc21	HIF-2a block 45
O=C(COC(=O)c1ccc(O)cc1)NCC1CCCO1 (configuration not stated)	none
